# Measurements reported in paper PMC4336329 (PLoS ONE, 2015).
# Hit rate of the full screen: of about 310,000 compounds, about 14,000 (4.5%) showed an effect of 50% or more. The effect is printed as a negative number. The full list was thinned out, with strong results kept by preference.
# Target: human ether-à-go-go-related gene (hERG) potassium channel (human, UniProt Q12809)
# Test: primary screen, population patch clamp on CHO cells stably expressing hERG; higher = less effect of the substance
# 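Further: peak tail current of the secondary pulse compared with the same well before compound.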
# Chain of human ether-à-go-go-related gene (hERG) potassium channel (Q12809 whole entry, looked up): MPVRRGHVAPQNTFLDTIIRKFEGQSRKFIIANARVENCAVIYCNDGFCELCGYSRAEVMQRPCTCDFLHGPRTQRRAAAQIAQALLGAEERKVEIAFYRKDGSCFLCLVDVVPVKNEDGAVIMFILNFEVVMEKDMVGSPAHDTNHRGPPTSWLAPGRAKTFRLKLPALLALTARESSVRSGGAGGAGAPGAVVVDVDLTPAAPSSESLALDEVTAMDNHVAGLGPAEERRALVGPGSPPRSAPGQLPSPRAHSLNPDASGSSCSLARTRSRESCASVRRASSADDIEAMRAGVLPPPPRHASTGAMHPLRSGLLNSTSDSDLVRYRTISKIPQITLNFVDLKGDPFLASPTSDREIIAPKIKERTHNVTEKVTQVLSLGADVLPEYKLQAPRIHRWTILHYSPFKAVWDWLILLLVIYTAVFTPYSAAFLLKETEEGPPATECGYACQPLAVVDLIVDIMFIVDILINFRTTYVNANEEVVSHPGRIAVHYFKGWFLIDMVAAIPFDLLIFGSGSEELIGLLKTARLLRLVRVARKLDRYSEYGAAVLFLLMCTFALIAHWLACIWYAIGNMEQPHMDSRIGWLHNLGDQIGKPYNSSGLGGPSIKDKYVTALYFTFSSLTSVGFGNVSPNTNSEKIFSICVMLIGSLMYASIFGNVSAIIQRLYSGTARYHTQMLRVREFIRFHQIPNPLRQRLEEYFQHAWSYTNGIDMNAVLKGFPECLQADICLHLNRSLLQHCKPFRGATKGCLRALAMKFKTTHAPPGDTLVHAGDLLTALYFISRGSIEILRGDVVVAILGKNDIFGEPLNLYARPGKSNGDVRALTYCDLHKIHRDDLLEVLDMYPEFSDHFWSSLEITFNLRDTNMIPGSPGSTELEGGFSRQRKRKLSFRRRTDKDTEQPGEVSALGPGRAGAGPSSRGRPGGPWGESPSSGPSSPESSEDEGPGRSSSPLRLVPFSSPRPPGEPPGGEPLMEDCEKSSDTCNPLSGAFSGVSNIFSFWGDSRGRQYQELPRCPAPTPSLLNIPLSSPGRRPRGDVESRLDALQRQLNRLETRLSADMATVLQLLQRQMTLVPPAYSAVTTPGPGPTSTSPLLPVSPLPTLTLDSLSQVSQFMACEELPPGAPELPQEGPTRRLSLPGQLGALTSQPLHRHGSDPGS
row,SMILES,"hERG current change (%, negative = inhibition) at 10uM [%]"
1,Cc1nn(CC(=O)Nc2ccc(C(=O)N3CCCC3)cc2)c(=O)c2ccccc12,-1.72
2,Cc1ccc(S(=O)(=O)NCCC(=O)OCC(=O)N(C)c2ccccc2)cc1,4.35
3,COc1ccc(CSc2ccc(-c3nc4ccccn4c3NCc3ccccc3)cc2OC)cc1.O=C(O)C(F)(F)F,8.68
4,CCOC(=O)c1cc(NC(=O)COc2ccc([N+](=O)[O-])cc2)cc(C(=O)OCC)c1,-12.9
5,COc1ccc(-c2csc(N(CCCN3CCOCC3)C(=O)c3ccco3)n2)cc1.Cl,-32.4
6,Cc1cc(NC(=O)CSc2nc(=O)n(CCCN(C)C)c3c2CCCC3)no1,-7.06
7,O=C(NCc1ccccc1OC(F)(F)F)C1CCC(=O)N(Cc2cccc(F)c2)C1 (centres unmarked),-12.4
8,O=C(CNC(=O)c1ccccc1)NCCc1ccc(O)c(O)c1,1.15
9,CN(Cc1ccccc1)C(=O)CCC1CCN(S(=O)(=O)N(C)C)CC1,-18.4
10,O=C(CNC(=O)c1ccco1)OCc1cccc(Cl)c1,-7.25
11,O=c1c2ccccc2nc(-c2ccoc2)n1CCc1ccccc1,-3.87
12,Cl.Clc1ccc(CN2C3=NCCN3c3ccccc32)cc1,-69.5
13,O=c1cc(N2CCc3ccccc3C2)[nH]c(=O)n1-c1ccc(Cl)cc1,3.07
14,CC(=O)c1ccc(N2CCN(CC(O)COC(c3ccccc3)c3ccccc3C)CC2)cc1 (centres unmarked),-41
15,Cc1nn(CC(=O)N2CCN(S(=O)(=O)c3ccccc3)CC2)c(C)c1[N+](=O)[O-],-10
16,COc1ccc(N/C=C(\C(C)=O)c2ccc(OC)c(OC)c2)cc1OC,18.2
17,COc1ccc(CNCC(O)(c2ccc(F)cc2)c2ccc(F)cc2)cc1,-67.3
18,Cc1ccc(CN2CCN(Cc3ccc4ncccc4c3)CC2CCO)cc1 (centres unmarked),-58.9
19,COCCn1nnnc1CN1CCC(C)CC1,-2.19
20,C#CCNc1nc(CC)nc2c1nnn2Cc1ccccc1F,-0.696
21,O=C(CN1CCCCCC1)N/N=C/c1ccc2ccccc2c1,-64.6
22,Cn1c(CCN2CCCCC2)nc2cc(NC(=O)NC3CCCCC3)ccc21,0.766
23,O=C(Nc1ccccc1)Nc1cc(S(=O)(=O)N2CCOCC2)ccc1N1CCCC1,-71
24,Cc1cc(C)c(CN2CCC(n3nccc3NC(=O)C3CCOC3)CC2)cc1C (centres unmarked),-19

row,SMILES,"hERG current change (%, negative = inhibition) at 10uM [%]"
1,O=C(CN1CCOCC1)N1N=C(c2cccs2)CC1c1cccs1 (centres unmarked),18.9
2,CCOC(=O)C1(CCOC)CCN(Cc2ccncc2)CC1,8.26
3,OCC1(Cc2ccc(F)cc2)CCCN(CCc2ccccc2)C1 (centres unmarked),-45.5
4,COc1cc(C2(c3ccc(O)c(OC)c3)C(=O)N(C)c3ccc(Br)cc32)ccc1O,-52.6
5,CC[N+](C)(C)CC/C=C1/c2ccccc2Sc2ccc(Cl)cc21.[Br-],-25.3
6,Cc1nn(C)cc1CNC(=O)C1C2CCC(O2)C1C(=O)O (centres unmarked),23.7
7,CN(C)S(=O)(=O)c1ccc(NC(=O)N2CCN(c3cccc(C(F)(F)F)c3)CC2)cc1,7.83
8,COc1ccc(/C(C)=N/NC(=O)C(NC(=O)c2ccccc2)c2n[nH]c(=O)c3ccccc23)c(OC)c1 (centres unmarked),4.11
9,O=C(CSc1nc2nn(-c3ccccc3)c(=O)c-2c2n1CCCCC2)Nc1ccc(F)cc1F,-63.2
10,O=c1nc(-c2ccccc2)n(-c2ccccc2)[nH]1,1.69
11,Fc1ccccc1CNCCc1ccc2c(c1)OCO2,-7.43
12,O=C(NC1CCN(Cc2nnnn2CCc2ccccc2)CC1)c1ccccc1F,-3.18
13,CC(=O)c1ccc2noc(-c3cccc(F)c3)c2c1,2.79
14,Cc1cc(C)cc(NC(=O)N2CCC(NC(=O)c3ccccc3C)CC2)c1,5.74
15,CCc1cc(=O)[nH]c(SCCCF)n1,-50.2
16,CCCCN(CC)CCCNC(=O)c1cc2cc3ccc(OC)cc3nc2o1,-64.5
17,CC(=O)c1ccc(N2CCN(CC(O)COC(c3ccccc3)c3ccccc3)CC2)cc1 (centres unmarked),-66.5
18,C[C@@H](CN1C2=NC[C@H](Cc3ccccc3)N2C[C@H]1Cc1ccc(O)cc1)NC(=O)CCC1CCCCC1,-71.2
19,CC1CN(CC(O)COC(c2ccc(Cl)cc2)c2ccc(Cl)cc2)CC(C)O1.Cl (centres unmarked),-71.9
20,Cc1ccc(S(=O)(=O)N2CCOC23CCN(C(=O)c2ccc(Cl)cc2Cl)CC3)cc1,-48.1
21,COc1ccc(C2CC(c3cccs3)=NN2C(=O)CSc2nc3ccccc3s2)cc1 (centres unmarked),-6.91
22,CCOc1ccc(Br)cc1/C(C)=N\NC1=NCCN1.Cl,-48.6
23,O=C1CC(O)(C(F)(F)F)Oc2c1ccc1ccccc21 (centres unmarked),7.95
24,O=C(Nc1ccccc1F)C(=O)c1cn(CC(=O)N2CCCCC2)c2ccccc12,13.8

row,SMILES,"hERG current change (%, negative = inhibition) at 10uM [%]"
1,O=C(c1cc(F)ccc1F)N1CCC(N2CCC(C(=O)N3CCCC3)CC2)CC1,6.92
2,Cl.N=c1sccn1CC(=O)Nc1cccc(S(N)(=O)=O)c1,12.5
3,CC(C)c1ccc(NC(=O)CSc2nc(=O)n(CCCN3CCOCC3)c3c2CCC3)cc1,-51.3
4,CCN(CC)CCCn1c(=S)[nH]c2cc(Cl)ccc2c1=O,-68.7
5,CCOC(=O)NC(=O)COC(=O)c1ccc(O)cc1,-6.29
6,O=C(Nc1ccc(F)cc1)c1cc(S(=O)(=O)N2CCOCC2)cs1,-11
7,CCOC(=O)c1ccccc1NC(=O)COc1cc(=O)n(CC)c2ccccc12,5.47
8,CCOc1ccccc1NC(=O)COC(=O)CC(C)(C)CC1=NS(=O)(=O)c2ccccc2N1,-60.5
9,O=C(C1CCCN(Cc2cc(Br)ccc2O)C1)N1CCCCC1.O=C(O)C(=O)O (centres unmarked),-31.6
10,O=C(CN1C(=O)c2cccc3cccc(c23)C1=O)N1CCCCC1,0.0571
11,Cc1ccc(S(=O)(=O)Nc2cccc(C(=O)NCC(c3ccco3)N3CCCC3)c2)cc1F (centres unmarked),-38.5
12,CC1CCCCC1NC(=O)Cn1c(=O)oc2cc(S(=O)(=O)N3CCCC3)ccc21 (centres unmarked),18.8
13,O=C(CC12CC3CC(CC(C3)C1)C2)NC(=S)N1CCCCC1,26.6
14,CNC(=O)/C(C#N)=C/c1c(N2CCCCCC2)nc2ccccn2c1=O,10.2
15,COc1cc(CNC(C)c2ccccc2)c(Br)cc1OCC(N)=O (centres unmarked),-17.2
16,COc1ccc(OC)c(/C=N\NC(=O)c2ccc(COc3ccc(C)cc3[N+](=O)[O-])o2)c1,16.2
17,CCOc1ccc(CN2CCN(CCCn3cccn3)CC2CCO)cc1 (centres unmarked),-80.1
18,CC(=O)NCCn1c(C)cc2ccccc21,-55.1
19,CCOCCCNC(=O)c1c(C)c(C(=O)OCC)n(C)c1C,15.3
20,COc1ccc(C(=O)Nc2ccc(Cl)c(Cl)c2)c(OC)n1,14.1
21,CC1CCCCN1S(=O)(=O)c1ccc(C(=O)Nc2nnc(-c3ccco3)o2)cc1 (centres unmarked),-2.35
22,CCOC(=O)C1(Cc2ccccc2C)CCCN(Cc2ccc(NC(C)=O)cc2)C1 (centres unmarked),11.5
23,O=C(O)c1cc([N+](=O)[O-])c(NCc2cccnc2)c([N+](=O)[O-])c1,9.52
24,CCC(=O)N/C(N)=N/c1nc2ccccc2o1,-10.3

row,SMILES,"hERG current change (%, negative = inhibition) at 10uM [%]"
1,COc1ccc(CCNC(=O)COC(=O)c2cc(=O)c3ccccc3o2)cc1,-1.09
2,COc1cc2c(cc1NC(=O)C(C)OC(=O)C1CC(=O)N(Cc3ccco3)C1)oc1ccccc12 (centres unmarked),-1.77
3,Cc1ccc2cc(C#N)c(NCCNC(=S)NCCCN(C)C)nc2c1C,-0.554
4,OCC1(CCc2ccccc2)CCN(C/C=C/c2ccccc2)CC1,-80.9
5,CC(C)n1c(NCc2nc3ccccc3n2C)nc2ccccc21,-46.4
6,Cn1c(=O)c2nc(NCc3ccccc3)cnc2n(C)c1=O,-1.44
7,CCN(CC)CCCNC(=O)c1cc(Nc2ccc(OC)cc2OC)nc2ccccc12,-36.1
8,Cn1c(=O)c2c(nc(CN3CCN(c4ccccc4)CC3)n2CCN2CCOCC2)n(C)c1=O,-21.7
9,Clc1cccc(-c2sc(Nc3ccccc3)n[n+]2-c2ccccc2)c1Cl.[Cl-],5.53
10,CCN1CCN(CCCOc2ccccc2-c2ccccc2)CC1.O=C(O)C(=O)O,-66.6
11,COc1ccc(/C=C/C(=O)NC(=S)NNC(=O)c2c(-c3ccccc3)noc2C)cc1,11.4
12,c1ccc(SCCN2CCc3ccccc3C2)cc1,-19.3
13,Cc1ccc(/C=C2\C(=N)N3N=C(CC(=O)N4CCCCC4)SC3=NC2=O)cc1,17.4
14,CCCCCc1cc(=O)oc2c(C(CCN3CCCC(C)C3)c3ccc(N(C)C)cc3)c(OC)cc(OC)c12 (centres unmarked),6.65
15,COc1ccc2c(c1)c1c3n2CCN(C)C3=NCC1.Cl,-67.7
16,COc1ccccc1CNC(=O)[C@H](Cc1c[nH]c2ccccc12)NC(=O)[C@@H]1Cc2ccccc2CN1,-16.5
17,CCOC(=O)c1c(N)nn(C(=O)c2ccccc2F)c1-c1ccc(OC)cc1,3.53
18,O=C(N/N=C/c1ccncc1)c1ccc(OCc2ccccc2)cc1,-0.12
19,CC(C)c1ccc(N(CCc2ccccn2)C(=O)C(C)(C)C)cc1,-5.99
20,CCOCCCn1c(SCC(=O)Nc2cccc(OC)c2)nc2ccccc2c1=O,-58.4
21,O=S(=O)(c1cccc(-c2cn3cc(Cl)ccc3n2)c1)N1CCOCC1,-23.1
22,CCCCC(=O)N/N=C/c1c(O)n(CCc2ccccc2)c(=O)[nH]c1=O,18.3
23,O=C(c1cccc(S(=O)(=O)N2CCOCC2)c1)N1CCN(C/C=C/c2ccccc2)CC1,-46.3
